Assay outcomes: PubChem BioAssay, Columbia University Molecular Screening Center
cytoskel mod: modifiers of F-actin cytoskeleton organization, primary screen, imaging, HUVEC, phalloidin staining, high-content imaging | HUVEC TNFa F-actin phalloidin imaging | inhibition, % at 2 µM | actives 0.18% (n = 91,000) | AID 836, 2007;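 active means inhibition above the batch mean plus 3 SD and confirmed as a hit by visual image inspection, cut at about 30% in these data, passing the limit was not always enough; inconclusive means above the inhibition threshold but rejected on visual inspection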
E-sel TNF inh: E-selectin induction blockers in HUVEC – imaging, immunofluorescence, high content, primary screen. HUVEC TNFa-induced E-selectin immunofluorescence. inhibition, % at 2 µM. actives 0.71% (n = 120,000). AID 1246, 2008;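 active means inhibition above the batch mean plus 3 SD, and confirmed as a hit on visual image review, cut at about 43% in these data; inconclusive means passes the inhibition cutoff but fails visual image review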;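 further: 0% = TNF-stimulated DMSO wells and 100% = unstimulated control wells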
VCAM1 TNFa inh: inhibitors of TNFa-induced VCAM1 expression, primary screen, imaging, HUVEC, TNFa stimulus, immunofluorescence. HUVEC TNFa-induced VCAM-1 immunofluorescence, high-content imaging. inhibition, % at 2 µM. actives 0.48% (n = 95,000). AID 802, 2007;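 active means inhibition above the batch mean plus 3 SD, with images confirmed as a hit by eye, cut at about 37% in these data; inconclusive means inhibition above that limit but hit not confirmed in images; inactive means inhibition not above that limit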;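 further: 0% = TNF-stimulated DMSO wells and 100% = unstimulated control wells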
HUVEC tox TNFa: cytotoxicity in TNFa-stimulated HUVEC, primary screen, cytotoxicity control for VCAM1 expression modulator project, imaging, Hoechst nuclei count; HUVEC TNFalpha-stimulated, Hoechst cell count; actives 0.17% (n = 93,000); AID 848, 2007; cell count reduction, % at 2 µM;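 active means cell count reduction exceeding the screen mean by over 5 SD, scaled to untreated wells per plate, cut at about 78% in these data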;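 further: cells counted after 24 h of TNF alpha exposure following the 1 h pretreatment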
Active calls of the source: *; ? = inconclusive; / = not tested or not shown. Shown are actives, neighbours in structure and some others; about 1% of the full set was active somewhere.

SMILES | cytoskel mod | E-sel TNF inh | VCAM1 TNFa inh | HUVEC tox TNFa
NC(=O)CNC(=O)[C@@H]1CC2(CC(c3ccccc3)=NO2)CN1C(=O)c1ccc(Br)cc1 (stereo partly specified) | -2.3 | -30.2 | 7.6 | 0.3
CCCCCOC(=O)Cn1c(=O)oc2ccccc21 | / | -21.8 | / | /
CCOc1ccc(-n2c(SCC(=O)c3c(N)n(C)c(=O)n(C)c3=O)nnc2-c2cccnc2)cc1 | / | -12.8 | / | /
O=C(Nc1ccccc1N1CCOCC1)c1ccc(Cl)nc1 | / | 87.7* | / | /
Cc1cc2ccccc2c(=O)n1CC(=O)N1CCN(c2cccc(Cl)c2)CC1 | / | -5.7 | / | /
CC(C)(C)C1C/C(=C/c2ccccn2)C(=O)/C(=C/c2ccccn2)C1 (stereo unspecified) | / | 99.9* | / | /
O=[N+]([O-])c1ccc(/C=N/NC(=S)Nc2ccccc2C(F)(F)F)o1 | / | 20.3 | / | /
COc1cc(OC)cc(C(=O)Nn2cc(C(=O)Nc3ccc(F)cc3F)c3ccccc3c2=O)c1 | / | -12.9 | / | /
NC(N)=Nc1nc(-c2ccccc2)c2cc(F)ccc2n1 | / | -6.1 | / | /
O=C(CCSc1ccccc1)NCC1CCCO1 (stereo unspecified) | 6.6 | -19.7 | 0.6 | -22.7
CC(C)Cn1cnc2c1c(=O)n(CC(=O)Nc1ccc3c(c1)OCO3)c(=O)n2Cc1ccccc1 | -14.9 | 70.9* | -1.3 | 13.1
O=C(CC(c1ccccc1)c1ccccc1)NCC1CCCO1 (stereo unspecified) | 5.3 | 22.9 | 40.8* | 10.5
C=CCn1c(SCC(=O)NC)nc2sc3c(c2c1=O)CCC3 | 1.3 | 80.4* | 8.8 | -11.4
Cn1c(SCCCC(=O)c2ccc(Br)cc2)nnc1-c1ccncc1 | -7.3 | 16.1 | 7.2 | -1.2
CC(C)c1ccc(/C=C(\c2nc3ccccc3[nH]2)S(=O)(=O)c2ccccc2)cc1 | / | 24.3 | / | /
Cn1nc(C(=O)OCC(=O)N2CCc3ccccc32)c2ccccc2c1=O | -20.1 | / | 77.0* | 88.0*
COc1ccc(-c2cc(C(F)(F)F)nc(S(=O)(=O)CCC(=O)N3CCOCC3)n2)cc1 | -15.4 | 12.2 | 97.6* | 20.1
CCCCN(CCCC)S(=O)(=O)c1ccc(NC(=O)c2cccs2)cc1 | 15.3 | 84.7* | 2.5 | 2.4
CCC1Sc2ccccc2N(CC(=O)NCCC2=CCCCC2)C1=O (stereo unspecified) | 3.5 | -15.8 | 5.5 | -22.7
COc1ccc2[nH]c(C)c(CCNC(=S)Nc3cc(C)cc(C)c3)c2c1 | / | -10.4 | / | /
CCOc1cccc(C(=O)NC(=S)Nc2ccc(N3CCCC3)cc2)c1 | 10.4 | 53.4* | -2.1 | -16.2
Cc1ccc(C(=O)c2cc([N+](=O)[O-])ccc2N2CCOCC2)c(C)c1 | -41.4 | 10.2 | 78.7* | 53.9
Cc1c(NC(=O)c2cc(=O)[nH]c(=O)[nH]2)c(=O)n(-c2ccccc2)n1C | -6.4 | / | 15.3 | -29.5
CCC(C)[C@@H](NC(=O)OC(C)(C)C)c1nnc(S(=O)(=O)Cc2cccc(C)c2)o1 (stereo partly specified) | 27.6 | / | 42.5* | -9.0
COCCNC(=O)C(c1cccs1)N(Cc1ccccc1)C(=O)Cn1nnc2ccccc21 (stereo unspecified) | -3.4 | 14.1 | 11.4 | -12.0
SMILES | cytoskel mod | E-sel TNF inh | VCAM1 TNFa inh | HUVEC tox TNFa
CN1Cc2cc(C(=O)c3cc(Cl)cc(CSc4ncccn4)c3O)cnc2NC1=O | -45.0 | -1.1 | 95.9* | 65.9
CCc1c(C(=O)N/N=C/c2ccc(C)o2)csc1C | 13.4 | -2.8 | -6.0 | -15.3
Cc1sc2ncnc(NCC(c3ccco3)N3CCCC3)c2c1C (stereo unspecified) | -8.9 | -3.0 | -1.8 | -0.3
COC(=O)c1ccccc1NC(NC(=O)c1ccco1)C(=O)c1ccc(C)cc1 (stereo unspecified) | 21.0 | 6.1 | 61.5* | 86.3*
COc1ccc2occ(C(C)=O)c2c1 | -10.7 | -8.1 | 2.3 | -16.1
CCOc1c(C)cc2[nH]c(CCC(=O)O)nc2c1C | / | 96.1* | / | /
COc1ccc(N/C=C/C(=O)c2ccc(C)cc2)c([N+](=O)[O-])c1 | 19.2 | 65.3* | -5.8 | -7.2
CC(=O)c1cccc(N(C(=O)Cn2nnc3ccccc32)C(C(=O)NCC2CCCO2)c2ccc(N3CCOCC3)cc2)c1 (stereo unspecified) | / | -9.5 | / | /
COc1ccccc1CNC(=O)C(CCSC)NC(=O)C1CCC(C)CC1 (stereo unspecified) | 4.0 | 20.6 | 4.4 | 10.4
Cc1ccc(Cl)c(NC(=O)COC(=O)c2ccccc2C(=O)c2ccc(Cl)c([N+](=O)[O-])c2)c1Cl | / | 98.2* | / | /
Cc1cc(C)cc(-n2nnnc2SCC(=O)Nc2nc(-c3ccc(Cl)cc3)cs2)c1 | 45.0* | -5.5 | 9.8 | -23.7
CSc1nc(C)cc(OCC#N)n1 | -7.4 | -24.4 | -12.8 | -20.5
COc1ccc(NS(=O)(=O)c2cc(C)ccc2NC(=O)c2cc(C)oc2C)cc1 | -59.1 | 2.0 | 44.4* | 32.2
Cc1cc(C)c(NC(=O)CSc2ccc(-c3cccnc3)nn2)c(C)c1 | / | -7.4 | / | /
COc1cc(NC(=S)NC(C)=O)ccc1NC(=O)C(C)C | 12.4 | / | 68.2 | 94.6*
Cc1cccc(C(=O)Oc2ccccc2C2C[C@]3(C)CC(=O)NC3N2C(=O)c2cccc(C)c2)c1 (stereo partly specified) | ? | -15.3 | ? | 100.0*
CCC(=O)N1CCc2cc(Br)cc(S(=O)(=O)NCc3ccco3)c21 | / | 78.9* | / | /
COCCN(C(=O)CCC(=O)Nc1ccccn1)C(C(=O)NC1CCCC1)c1ccc(OC)cc1 (stereo unspecified) | 28.8 | 100.0* | 3.4 | -3.0
Cc1nc(-c2cccnc2)sc1C(=O)Nc1cccc(C(F)(F)F)c1 | 52.3* | 23.6 | 7.3 | -22.5
CCOC(=O)N1CCN(CC(=O)N2c3ccccc3CC2C)CC1 (stereo unspecified) | 7.0 | / | 0.2 | -21.8
NC(=O)NOCc1ccccc1 | / | 68.3* | / | /
O=c1cc(CSc2ccccn2)c2ccccc2[nH]1 | 16.3 | 3.5 | 11.9 | -44.4
Cc1ccccc1C(=O)c1cccn1CC(=O)NCc1ccco1 | 16.9 | 61.8* | -1.3 | -15.0
COCCNC(=O)CN(CC1CCCO1)C(=O)CCC(=O)Nc1ccccn1 (stereo unspecified) | -24.2 | -2.1 | -15.9 | 8.9
O=C(Cn1cc(C(=O)C(F)(F)F)c2cc(Br)ccc21)N1CCOCC1 | / | 61.5* | / | /
SMILES | cytoskel mod | E-sel TNF inh | VCAM1 TNFa inh | HUVEC tox TNFa
O=C(c1cnc(Cl)c(Cl)c1)N1CCC(Cc2ccccc2)CC1 | / | 18.7 | / | /
CCCc1sc(N/N=C/c2ccccn2)nc1-c1ccc(Br)cc1 | 4.5 | -8.3 | 93.9* | -8.2
COC(=O)CN1C(=S)N(c2ccc(Cl)cc2)C(=O)C1CC(=O)Nc1ccc(F)cc1 (stereo unspecified) | / | 17.2 | / | /
Cn1c(Oc2ccccc2NCc2cccc(Br)c2)cc(=O)n(C)c1=O | 2.2 | 17.2 | 7.2 | 4.4
COc1ccc(Nc2nc(N3CCCC3)nc3ccccc23)c(OC)c1 | 5.5 | -15.9 | 93.9* | 5.9
CN(Cc1ccccc1)C(=O)c1cc(-c2ccc(Br)cc2)on1 | / | 99.9* | / | /
CCn1cc(C(=O)C(F)(F)F)c2ccccc21 | 5.4 | 4.5 | -11.6 | 9.3
c1ccc(-c2nnc(CSc3nncs3)o2)cc1 | 12.7 | 4.3 | 93.2* | -6.7
COc1ccc(C2C(C#N)=C(C)NC3=C2C(=O)c2ccccc23)cc1 (stereo unspecified) | -24.1 | / | 29.9 | -8.3
O=C(NCc1nc(-c2ccccc2)no1)c1ccc2c(c1)OCO2 | 6.3 | 99.9* | -4.6 | -7.1
CC(=O)N[C@@H](Cc1c[nH]c2ccccc12)C(=O)OCC(=O)Nc1ccc(S(=O)(=O)N(C)C)cc1 | / | 74.8* | / | /
CCS(=O)(=O)N1CCC(C(=O)NCCCOC)CC1 | -36.5 | / | 12.6 | -8.4
CCCCCCCCn1c2c(c(=N)c3ccccc31)CCC2 | / | -27.0 | / | /
CCCC(=O)C1=C(O)C(C(=O)OC)C(C)(C)CC1=Nc1ccc(N)cc1 (stereo unspecified) | -17.7 | 58.9* | 16.0 | -29.8
